Values joined by “and” are separate entries in the source; they are usually repeats but may differ in a detail not shown here. Equal values may be shown once. Active and inactive are the calls of the source. The calls were made as follows: active = hit-call score of the fitted dose curve at least 0.9, where 1 is the maximum; inactive = score below 0.9.
What was measured:
[1] = read-out: Transforming growth factor beta 1 (TGFb1), TGFB1 (gene 7040); assay: BSK_KF3CT_TGFb1: BioMAP Diversity Plus: KF3CT Assay for Transforming growth factor beta 1 (TGFb1) Biomarker Activity (AID 2283072); settings: primary human keratinocytes with fibroblasts; actives raise or lower the signal
Method in brief: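 Read-out: ELISA for TGF-b1 in keratinocyte/foreskin fibroblast human skin co-culture, 24 h after dosing; bidirectional curve fit vs DMSO baseline; gain or loss of signal scored.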

[2] = read-out: C-C motif chemokine 2 (Homo sapiens) (UniProt P13500); assay: BSK_KF3CT_MCP1: BioMAP Diversity Plus: KF3CT Assay for Monocyte Chemoattractant Protein 1 (MCP1/CCL2) Biomarker Activity (AID 2283073); settings: primary human keratinocytes with fibroblasts; actives raise or lower the signal
Method in brief: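 Keratinocytes and foreskin fibroblasts were co-cultured, dosed with chemical, and sampled 24 h later. MCP-1 was quantified by ELISA, and the endpoint was analyzed with bidirectional fitting using DMSO as negative control.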

[3] = read-out: Matrix Metallopeptidase 9 (MMP9), MMP9 (gene 4318); assay: BSK_KF3CT_MMP9: BioMAP Diversity Plus: KF3CT Assay for Matrix Metallopeptidase 9 (MMP9) Biomarker Activity (AID 2283074); settings: primary human keratinocytes with fibroblasts; actives raise or lower the signal
Method in brief: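 ELISA read-out of MMP-9 at 24 h post-dosing in a co-culture of human skin keratinocytes and foreskin fibroblasts. Gain or loss of signal was fitted in both directions against DMSO.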

[4] = read-out: urokinase plasminogen activator (uPA), PLAU (gene 5328); assay: BSK_KF3CT_uPA: BioMAP Diversity Plus: KF3CT Assay for urokinase plasminogen activator (uPA) Biomarker Activity (AID 2283075); settings: primary human keratinocytes with fibroblasts; actives raise or lower the signal
Method in brief: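 Skin co-culture (keratinocytes + foreskin fibroblasts), human primary; 24 h post-dose; uPA by ELISA; gain/loss fit vs DMSO baseline.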

CD40, CD40 (gene 958) = assay: BSK_LPS_CD40: BioMAP Diversity Plus: LPS Assay for CD40 Biomarker Activity (AID 2283076); settings: primary human HUVEC with PBMC; actives raise or lower the signal
Method in brief: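 CD40 signal, measured by ELISA, is fitted in both directions relative to DMSO vehicle. The system is an LPS-driven human vascular primary co-culture of endothelial cells and PBMC, sampled 24 h after compound addition.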

[5] = read-out: Interleukin-8 (IL8), CXCL8 (gene 3576); assay: BSK_LPS_IL8: BioMAP Diversity Plus: LPS Assay for Interleukin-8 (IL8) Biomarker Activity (AID 2283078); settings: primary human HUVEC with PBMC; actives raise or lower the signal
Method in brief: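 Endothelial cells and PBMC from human donors are co-cultured, treated with chemicals and LPS, then assayed for IL-8 by ELISA after 24 h. Parallel SRB staining (0.1% SRB after 10% TCA fixation, 560 nm) flags cytotoxicity.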

[6] = BSK_LPS_SRB: Viability Assessment in the BioMAP Diversity Plus: LPS Assay (AID 2283079); settings: primary human HUVEC with PBMC;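 also: total protein by sulforhodamine B absorbance as a cytotoxicity measure; measured one day after compound addition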
Method in brief: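 Overt cytotoxicity was gauged by sulforhodamine B total-protein staining in a primary human vascular endothelial and mononuclear cell co-culture 24 h post-dosing. Activity was fitted in both directions relative to DMSO.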

[7] = read-out: Interleukin-1 alpha (IL1a), IL1A (gene 3552); assay: BSK_LPS_IL1a: BioMAP Diversity Plus: LPS Assay for Interleukin-1 alpha (IL1a) Biomarker Activity (AID 2283080); settings: primary human HUVEC with PBMC; actives raise or lower the signal
Method in brief: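 Measured: IL-1 alpha via ELISA at 24 h in LPS-activated human umbilical vein endothelium–PBMC co-culture. Baseline: DMSO, bidirectional fitting.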

[8] = read-out: Monocyte Chemoattractant Protein-1 (MCP1), CCL2 (gene 6347); assay: BSK_LPS_MCP1: BioMAP Diversity Plus: LPS Assay for Monocyte Chemoattractant Protein-1 (MCP1) Biomarker Activity (AID 2283081); settings: primary human HUVEC with PBMC; actives raise or lower the signal;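 as to AC50: secreted MCP-1 protein quantified by ELISA in culture supernatant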
Method in brief: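 LPS-stimulated HUVEC/PBMC co-culture; chemical, 24 h; MCP-1 by ELISA; bidirectional fit vs DMSO; cytotoxicity via SRB (0.1% stain, 10% TCA fix, 560 nm) in parallel wells.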

[9] = read-out: E-selectin (Homo sapiens) (UniProt P16581); assay: BSK_LPS_Eselectin: BioMAP Diversity Plus: LPS Assay for Eselectin Biomarker Activity (AID 2283077); settings: primary human HUVEC with PBMC; actives raise or lower the signal
Method in brief: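 Signal of E-selectin, detected by ELISA, served as the endpoint; cells were umbilical vein endothelium with PBMC, read 24 h after treatment. DMSO defined baseline, and both increases and decreases were fitted.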

Measured: AC50

Sequence of E-selectin (Homo sapiens) (P16581 whole entry, looked up): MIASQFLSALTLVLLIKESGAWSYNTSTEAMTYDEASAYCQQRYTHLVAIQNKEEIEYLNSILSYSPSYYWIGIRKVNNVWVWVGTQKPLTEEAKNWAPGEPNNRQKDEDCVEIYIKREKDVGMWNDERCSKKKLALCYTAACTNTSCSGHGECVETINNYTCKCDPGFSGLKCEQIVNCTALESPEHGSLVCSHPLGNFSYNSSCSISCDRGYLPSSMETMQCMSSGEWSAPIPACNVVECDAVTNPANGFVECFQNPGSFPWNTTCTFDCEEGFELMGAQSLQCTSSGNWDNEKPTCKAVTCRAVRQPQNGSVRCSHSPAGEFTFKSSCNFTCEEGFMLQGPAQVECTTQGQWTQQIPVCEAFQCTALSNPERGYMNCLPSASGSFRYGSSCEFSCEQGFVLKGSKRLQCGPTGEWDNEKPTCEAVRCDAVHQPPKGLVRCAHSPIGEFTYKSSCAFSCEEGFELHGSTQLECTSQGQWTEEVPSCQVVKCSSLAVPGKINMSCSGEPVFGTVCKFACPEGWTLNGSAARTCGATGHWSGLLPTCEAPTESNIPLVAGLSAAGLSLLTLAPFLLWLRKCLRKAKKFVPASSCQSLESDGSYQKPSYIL

CCOC(=O)[C@H](C)Oc1ccc(Oc2nc3ccc(Cl)cc3o2)cc1
not listed: [9]
inactive: all other assays above

CCOC(=O)NCCOc1ccc(Oc2ccccc2)cc1
active: [2] 4.43 µM | CD40, CD40 (gene 958) 8.9 µM | [6] 14.2 µM | [8] 14.4 µM
not listed: [3]
inactive: all other assays above

c1ccc(Nc2ccccc2)cc1
not listed: [3] | [9]
inactive: all other assays above

COC(=O)CSc1cc(N=c2sc(=O)n3n2CCCC3)c(F)cc1Cl
not listed: [1] | [3] | [9]
inactive: all other assays above

CC(=O)[C@H]1CC[C@H]2[C@@H]3CCC4=CC(=O)CC[C@]4(C)[C@H]3CC[C@]12C
inactive: [2] | [4] | [7]
active: CD40, CD40 (gene 958) 20 µM | [5] 20 µM | [6] 8 µM | [8] 25 µM

Oc1ccc(C(c2ccc(O)cc2)C(Cl)(Cl)Cl)cc1
active: [2] 20 µM | [4] 31.8 µM | CD40, CD40 (gene 958) 24.9 µM | [5] 14.9 µM | [6] 17 µM | [7] 24.8 µM | [8] 33.9 µM
inactive: [1]

CCOC(=O)C(C)Oc1ccc(Oc2cnc3cc(Cl)ccc3n2)cc1 (configuration not stated)
not listed: [3] | [9]
inactive: all other assays above

C[C@]12CC[C@@H]3c4ccc(O)cc4C[C@@H](CCCCCCCCCS(=O)CCCC(F)(F)C(F)(F)F)[C@H]3[C@@H]1CC[C@@H]2O (some centres not stated)
not listed: [3] | [9]
inactive: all other assays above

COC(=O)c1ccc(CNS(C)(=O)=O)cc1S(=O)(=O)NC(=O)Nc1nc(OC)cc(OC)n1
not listed: [3] | [9]
inactive: all other assays above

CCSC(=O)N(CC(C)C)CC(C)C
not listed: [3] | [9]
inactive: all other assays above

CCOC(=O)C(C)Oc1ccc(Oc2nc3ccc(Cl)cc3o2)cc1 (configuration not stated)
not listed: [3] | [9]
inactive: all other assays above

CCCCOC(=O)C(C)Oc1ccc(Oc2ccc(C(F)(F)F)cn2)cc1 (configuration not stated)
not listed: [3] | [9]
inactive: all other assays above

COC(=O)c1ccccc1S(=O)(=O)NC(=O)Nc1nc(OC(F)F)cc(OC(F)F)n1
not listed: [3] | [9]
inactive: all other assays above

COc1c(Cl)ccc(Cl)c1C(=O)O
not listed: [2] | [3]
inactive: all other assays above

N#CSCSc1nc2ccccc2s1
active: [1] 10.2 µM and 11.5 µM | [2] 2.31 µM and 11.1 µM | [4] 6.91 µM and 11.5 µM | CD40, CD40 (gene 958) 1.9 µM and 5.14 µM | [5] 5.09 µM and 9.38 µM | [6] 8.07 µM and 9.64 µM | [7] 1.51 µM and 4.83 µM | [8] 6.17 µM and 6.23 µM

O=C(Nc1ccc([N+](=O)[O-])cc1Cl)c1cc(Cl)ccc1O
active: [2] 0.148 µM | [4] 0.266 µM | CD40, CD40 (gene 958) 0.161 µM | [5] 0.47 µM | [6] 0.445 µM | [7] 0.109 µM
inactive: [1]
